Out of some 5,500 compounds screened, about 2,000 (36%) were called active. Inconclusive results (about 18%) are left out. Rule as the data show it: active = normalized growth mostly below about 0.91 (no sharp cut-off); inconclusive = no clear call, values can overlap the other calls; inactive = mostly above about 0.92. Some of the results follow.
Experiment: chemical genetic growth profiling, strain panel (AID 1159580);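 also: tested at 20 µM; growth read once vehicle control cultures reached saturation at 30 °C; 1 = growth at the plate median or of vehicle wells; lower values mean less growth of the strain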
Details: S. cerevisiae deletion strains, growth OD

Measured: normalized growth

CC(C)=CCOc1c2occc2cc2ccc(=O)oc12
inactive: locus YJR066W, strain TOR1, active compounds read low 0.891 | locus YLL026W, active compounds read low 0.931 | locus YLR113W, strain HOG1, active compounds read low 1.02 | locus YLR357W, strain rsc2, active compounds read low 0.871 | locus YMR231W, strain pep5, active compounds read low 0.936 | locus YNL183C, strain NPR1, active compounds read low 0.912 | locus YNL209W, strain ssb2, active compounds read low 0.936 | locus YNL248C, strain rpa49, active compounds read low 0.936 | locus YOL012C, strain htz1 0.448 | locus YOR061W, strain CKA2, active compounds read low 0.917 | locus YOR070C, strain gyp1, active compounds read low 0.93 | locus YOR080W, strain dia2, active compounds read low 0.921 | locus YOR106W, strain vam3, active compounds read low 0.881 | locus YOR231W, strain MKK1, active compounds read low 0.955 | locus YOR265W, strain rbl2, active compounds read low 0.93 | locus YPL106C, strain sse1, active compounds read low 0.941 | locus YPL256C, strain CLN2, active compounds read low 0.969
active: locus YKL009W, strain mrt4, active compounds read low 0.844 | locus YKL068W, active compounds read low 0.898 | locus YKL085W, strain MDH1 (second series), active compounds read low 0.898 | locus YKL085W, strain MDH1, active compounds read low 0.898 | locus YKL160W, strain elf1, active compounds read low 0.898 | locus YKL190W, strain CNB1, active compounds read low 0.854 | locus YKR001C, strain vps1, active compounds read low 0.599 | locus YKR026C, strain gcn3, active compounds read low 0.905 | locus YKR091W, strain srl3, active compounds read low 0.929 | locus YLL001W, strain dnm1, active compounds read low 0.862 | locus YLL041C, strain sdh2, active compounds read low 0.919 | locus YLR027C, strain aat2, active compounds read low 0.893 | locus YLR039C, strain RIC1, active compounds read low 0.429 | locus YLR058C, strain SHM2, active compounds read low 0.748 | locus YLR102C, strain apc9, active compounds read low 0.843 | locus YLR221C, strain rsa3, active compounds read low 0.821 | locus YLR258W, strain gsy2, active compounds read low 0.908 | locus YLR262C, strain YPT6 (second series), active compounds read low 0.749 | locus YLR262C, strain YPT6, active compounds read low 0.448 | locus YLR268W, strain sec22, active compounds read low 0.695 | locus YLR320W, strain mms22, active compounds read low 0.652 | locus YLR330W, strain CHS5, active compounds read low 0.507 | locus YLR342W, strain FKS1 (second series), active compounds read low 0.416 | locus YLR342W, strain FKS1, active compounds read low 0.86 | locus YLR370C, strain arc18, active compounds read low 0.906 | locus YLR371W, strain rom2, active compounds read low 0.582 | locus YLR384C, strain iki3, active compounds read low 0.9 | locus YLR418C, strain cdc73, active compounds read low 0.28 | locus YML016C, strain PPZ1, active compounds read low 0.875 | locus YML032C, strain rad52, active compounds read low 0.676 | locus YML120C, strain ndi1, active compounds read low 0.875 | locus YML124C, strain tub3, active compounds read low 0.827 | locus YMR058W, strain fet3, active compounds read low 0.886 | locus YMR078C, strain ctf18, active compounds read low 0.781 | locus YMR125W, strain sto1, active compounds read low 0.826 | locus YMR129W, active compounds read low 0.921 | locus YMR205C, strain PFK2, active compounds read low 0.817 | locus YMR223W, strain ubp8, active compounds read low 0.736 | locus YMR307W, strain GAS1, active compounds read low 0.443 | locus YNL067W, strain RPL9B, active compounds read low 0.764 | locus YNL071W, strain lat1, active compounds read low 0.573 | locus YNL153C, strain GIM3, active compounds read low 0.73 | locus YNL233W, strain BNI4, active compounds read low 0.517 | locus YNL250W, strain rad50, active compounds read low 0.884 | locus YNL271C, strain bni1, active compounds read low 0.849 | locus YNL298W, strain CLA4, active compounds read low 0.823 | locus YNL307C, strain MCK1, active compounds read low 0.222 | locus YNL322C, strain KRE1 (second series), active compounds read low 0.904 | locus YNR049C, strain mso1, active compounds read low 0.914 | locus YNR052C, strain pop2, active compounds read low 0.877 | locus YOL006C, strain TOP1, active compounds read low 0.373 | locus YOL147C, strain pex11, active compounds read low 0.551 | locus YOR001W, strain rrp6, active compounds read low 0.89 | locus YOR069W, strain VPS5, active compounds read low 0.783 | locus YOR083W, strain WHI5, active compounds read low 0.86 | locus YOR136W, strain idh2, active compounds read low 0.851 | locus YOR144C, strain elg1, active compounds read low 0.717 | locus YOR184W, strain ser1, active compounds read low 0.459 | locus YOR270C, strain vph1, active compounds read low 0.592 | locus YOR290C, strain snf2, active compounds read low 0.787 | locus YOR316C, strain cot1, active compounds read low 0.86 | locus YPL051W, strain arl3, active compounds read low 0.908 | locus YPL055C, strain LGE1, active compounds read low 0.657 | locus YPL078C, strain atp4, active compounds read low 0.843 | locus YPL240C, strain hsp82, active compounds read low 0.912 | locus YPR119W, strain clb2, active compounds read low 0.837 | locus YPR141C, strain kar3, active compounds read low 0.869 | locus YPR163C, strain tif3, active compounds read low 0.34 | locus YPR167C, strain met16, active compounds read low 0.782 | strain wtn01, active compounds read low 0.708

— PubChem BioAssay AID1159580 (chemical genetic matrix, 2015)
